In ChEMBL document CHEMBL1857833, “Screening and optimization of specific chemical series against human African Trypanosomiasis (HAT)”:
In all, about 4,400 compounds went through this assay and about 390 (8.9%) showed an effect of 50% or more. The entries come from a sample that favours strong results as a whole.

What follows are molecules tested on Trypanosoma brucei (assay: DNDI: Inhibition of Human African Trypanosomiasis, SBRI 427, in vitro at 2 ug.mL-1).
Format: functional
With COc1ccc(-c2nc(CN3CCN(c4cccc(Cl)c4)CC3)co2)cc1 the “% inhibition” value was 10%.
In the case of COc1ccc(-c2nc(CNCc3ccc(OC)cc3OC)co2)cc1, the “% inhibition” value is reported as 4%.
With Cc1ccc(/C(=N/O)NCc2cccs2)c(Oc2cc(Cl)ccc2Cl)n1 the “% inhibition” value was 16%.
In the case of COc1cccc(CN/C(=N\O)c2ccc(Oc3ccc4oc5ccccc5c4c3)nc2)c1, the “% inhibition” value is reported as 16%.
With COc1cc(-c2nc(CNCc3cccnc3)co2)cc(OC)c1OC the “% inhibition” value was 25%.
In the case of CCCc1nccn1Cc1coc(-c2cccc(F)c2)n1, the “% inhibition” value is reported as 5%.
In the case of Brc1ccc(-c2nc(CNCCN3CCCCC3)co2)cc1, the “% inhibition” value is reported as 43%.
CC1CC(C)CN(Cc2coc(-c3cccc4ccccc34)n2)C1 (centres undefined) was tested, and the “% inhibition” value was 28%.
CCc1ccc(Oc2ncccc2/C(=N/O)n2ccnc2)cc1 was tested, and the “% inhibition” value was 3%.
With CC(C)c1ccc(Oc2ccc(/C(N)=N/O)cn2)cc1 the “% inhibition” value was 23%.
In the case of Brc1ccccc1-c1nc(CNCc2cccc3ccccc23)co1, the “% inhibition” value is reported as -1%.
With O/N=C(\NC1CCCC1)c1ccnc(Oc2cc(Cl)ccc2Cl)c1 the “% inhibition” value was 94%.
In the case of CCOc1ccccc1CN/C(=N\O)c1cccnc1Oc1ccc(F)cc1, the “% inhibition” value is reported as 5%.
For COC(=O)C1CCN(/C(=N\O)c2cccnc2Oc2cccc3ccccc23)CC1, the “% inhibition” value was 9%.
Cc1cccc(-c2nc(CN3CCN(c4cc(C)nc5ccccc45)CC3)co2)c1 was tested, and the “% inhibition” value was 27%.
With COc1cccc(OC)c1CNCc1coc(-c2ccc(Br)cc2)n1 the “% inhibition” value was 7%.
In the case of CCOc1ccccc1Oc1ncccc1/C(=N/O)NCCOC, the “% inhibition” value is reported as 13%.
For O/N=C(\NC1CCCCC1)c1ccnc(Oc2ccc(F)c(F)c2)c1, the “% inhibition” value was 99%.
COc1ccc(CN/C(=N\O)c2cccnc2OCC(C)C)cc1 was tested, and the “% inhibition” value was -1%.
In the case of CCc1ccc(Oc2ccc(/C(=N/O)NCC3CC3)cn2)cc1, the “% inhibition” value is reported as 99%.
With O/N=C(/c1ccnc(Oc2ccc(F)c(Cl)c2)c1)N1CCN(c2ccccc2)CC1 the “% inhibition” value was 58%.
In the case of Cc1ccc(/C(N)=N/O)c(Oc2c(F)c(F)cc(F)c2F)n1, the “% inhibition” value is reported as 4%.
For O/N=C(/c1ccc(Oc2c(F)c(F)cc(F)c2F)nc1)N1CCN(c2ccc(F)cc2)CC1, the “% inhibition” value was 22%.
CC(C)COc1ncccc1/C(=N/O)N(C)Cc1ccco1 was tested, and the “% inhibition” value was 11%.
Cc1cc(C)cc(Oc2ccc(/C(=N/O)NCc3ccccc3)cn2)c1 was tested, and the “% inhibition” value was -3%.
With COCCN/C(=N\O)c1cccnc1Oc1ccc(C(C)C)cc1 the “% inhibition” value was 97%.
For CCN(Cc1coc(-c2ccccc2Cl)n1)c1cccc2ccccc12, the “% inhibition” value was -6%.
Cc1ccc(/C(=N/O)N2CCSCC2)c(OCc2cccc(F)c2)n1 was tested, and the “% inhibition” value was -17%.
With CN(/C(=N\O)c1ccnc(Oc2ccc(F)c(Cl)c2)c1)C1CCCCC1 the “% inhibition” value was 94%.
In the case of O/N=C(/c1ccc(Oc2ccc(Cl)cc2)nc1)N1CCC2CCCCC2C1 (centres undefined), the “% inhibition” value is reported as 99%.
In the case of Cc1ccc(/C(=N/O)NCc2ccccn2)c(OCc2cccc(F)c2)n1, the “% inhibition” value is reported as -1%.
With Cc1cc(C)cc(Oc2ccc(/C(=N/O)N3CCN(c4ccccc4)CC3)cn2)c1 the “% inhibition” value was 9%.
In the case of Cc1cc(C)cc(CN/C(=N\O)c2ccc(Oc3cc(Cl)ccc3Cl)nc2)c1, the “% inhibition” value is reported as -11%.
COc1cccc(Oc2ccc(/C(=N/O)NCC(C)C)cn2)c1 was tested, and the “% inhibition” value was 19%.
With COc1ccc(N2CCN(Cc3coc(-c4ccc(F)cc4)n3)CC2)cc1 the “% inhibition” value was -1%.
In the case of FC(F)(F)c1cccc(N2CCN(Cc3coc(-c4cccc5ccccc45)n3)CC2)c1, the “% inhibition” value is reported as 6%.
For CCC(CC)N/C(=N\O)c1cccnc1Oc1ccc(OC)cc1, the “% inhibition” value was 100%.
For Cc1ccc(/C(=N/O)NC2CCc3ccccc32)c(Oc2ccc(F)c(F)c2)n1 (centres undefined), the “% inhibition” value was 20%.
For COCCN/C(=N\O)c1cccnc1Oc1ccc(OC)cc1, the “% inhibition” value was 8%.
For CN(/C(=N\O)c1ccc(Oc2c(F)c(F)cc(F)c2F)nc1)C1CCCCC1, the “% inhibition” value was 21%.
Cc1cn(Cc2coc(-c3cccc4ccccc34)n2)cn1 was tested, and the “% inhibition” value was 1%.
For COCCN(Cc1coc(-c2ccccc2Cl)n1)C(C)C, the “% inhibition” value was -24%.
For O/N=C(\NCc1c(F)cccc1F)c1ccc(Oc2ccc(Cl)cc2)nc1, the “% inhibition” value was 6%.
With CC(C)CN/C(=N\O)c1ccc(Oc2ccc3ccccc3c2)nc1 the “% inhibition” value was 2%.
With CCCCCCC(C)NCc1coc(-c2ccccc2OCC)n1 (centres undefined) the “% inhibition” value was 41%.
In the case of O/N=C(\NCC1CCCCC1)c1ccc(Oc2c(F)c(F)cc(F)c2F)nc1, the “% inhibition” value is reported as 40%.
For COc1ccccc1Oc1ncccc1/C(=N/O)NCC1CC1, the “% inhibition” value was 96%.
With CCOc1ccccc1-c1nc(CN(C)Cc2cccc3ccccc23)co1 the “% inhibition” value was 15%.
For O/N=C(\NCc1ccccc1)c1ccc(Oc2ccc(-n3ccnc3)cc2)nc1, the “% inhibition” value was 16%.
In the case of CCOc1ccccc1-c1nc(CN(C)CC2OCCO2)co1, the “% inhibition” value is reported as -5%.
O/N=C(/c1ccc(Oc2cccc3c2CCCC3)nc1)N1CCN(c2ccc(F)cc2)CC1 was tested, and the “% inhibition” value was 26%.
CCOc1ccccc1-c1nc(CN2CCC=N2)co1 was tested, and the “% inhibition” value was -3%.
For CCOc1cccc(-c2nc(CNCCN3CCCC3)co2)c1, the “% inhibition” value was -12%.
O/N=C(/c1ccnc(Oc2ccc(F)c(Cl)c2)c1)N1CCCCC1 was tested, and the “% inhibition” value was 8%.
O/N=C(\NCc1cc(F)cc(F)c1)c1ccc(Oc2c(F)c(F)cc(F)c2F)nc1 was tested, and the “% inhibition” value was 10%.
For COC(=O)C1CCN(/C(=N\O)c2ccc(Oc3ccc(C)cc3C)nc2)CC1, the “% inhibition” value was 11%.
CC1CCc2ccccc2N1/C(=N\O)c1ccc(Oc2cccc3c2OC(C)(C)C3)nc1 (centres undefined) was tested, and the “% inhibition” value was 10%.
Cc1cc(Oc2ccc(/C(=N/O)NC3CCc4ccccc43)cn2)cc(C(C)C)c1 (centres undefined) was tested, and the “% inhibition” value was 35%.
For O/N=C(\NC1CCC1)c1ccc(Oc2c(F)c(F)cc(F)c2F)nc1, the “% inhibition” value was 100%.
In the case of O/N=C(\NCC1CCCCC1)c1ccc(Oc2ccc(Cl)cc2)nc1, the “% inhibition” value is reported as 93%.
Cc1ccc(/C(=N/O)NCC(C)(C)C)c(OCc2cccc(F)c2)n1 was tested, and the “% inhibition” value was 96%.
With Cc1cc(Oc2nc(C)ccc2/C(=N/O)N2CCN(c3ccccc3)CC2)cc(C(C)C)c1 the “% inhibition” value was 5%.
For O/N=C(\NCc1ccco1)c1cccnc1OCc1ccccc1, the “% inhibition” value was 17%.
In the case of CC1CCC(N/C(=N\O)c2ccc(Oc3ccc4ccccc4c3)nc2)CC1 (centres undefined), the “% inhibition” value is reported as -9%.
Cc1ccc(-c2nc(CNC3CCN(Cc4ccccc4)C3)co2)cc1 (centres undefined) was tested, and the “% inhibition” value was 17%.
With Cc1cccc(N2CCN(Cc3coc(-c4ccc(OC(F)(F)F)cc4)n3)CC2)c1C the “% inhibition” value was -7%.
For CC1CCC(C)N1/C(=N\O)c1cccnc1Oc1ccc(F)cc1Cl (centres undefined), the “% inhibition” value was 24%.
In the case of Cc1ccc(/C(=N/O)N2CCC(N(C)C)C2)c(Oc2cccc(F)c2)n1 (centres undefined), the “% inhibition” value is reported as 6%.
With O/N=C(\NC1CCCCC1)c1ccnc(Oc2cccc3c2CCCC3)c1 the “% inhibition” value was 99%.
Oc1ccc(-c2nc(CNC3CCN(Cc4ccccc4)C3)co2)cc1 (centres undefined) was tested, and the “% inhibition” value was 33%.
Cc1cc(C)cc(Oc2ccc(/C(=N/O)NC3CCC(C)CC3)cn2)c1 (centres undefined) was tested, and the “% inhibition” value was 82%.
For O/N=C(/c1ccnc(Oc2ccc(F)c(Cl)c2)c1)N1CCSC1, the “% inhibition” value was -2%.
O/N=C(\NCc1ccccn1)c1cccnc1Oc1ccc(Cl)cc1 was tested, and the “% inhibition” value was 10%.
In the case of Cc1ccc(/C(=N/O)N2C(C)CCCC2C)c(Oc2ccc(F)cc2)n1 (centres undefined), the “% inhibition” value is reported as 28%.
CC(C)COc1ncccc1/C(=N/O)N(C)Cc1cccnc1 was tested, and the “% inhibition” value was -1%.
With Cc1cccc(Oc2ccc(/C(=N/O)NCc3cccnc3)cn2)c1 the “% inhibition” value was 12%.
In the case of CCN(Cc1coc(-c2ccccc2C)n1)c1ccc2c(c1)OCO2, the “% inhibition” value is reported as 13%.
For CCN(CC)CCN(C)Cc1coc(-c2cccs2)n1, the “% inhibition” value was 4%.
Cc1cc(NCc2coc(-c3ccc(Cl)cc3Cl)n2)n(-c2ccccc2)n1 was tested, and the “% inhibition” value was -4%.
In the case of CC1CCC(N/C(=N\O)c2ccnc(Oc3cccc4cnccc34)c2)CC1 (centres undefined), the “% inhibition” value is reported as 10%.
For CC1CCCC(NCc2coc(-c3ccc(O)cc3)n2)C1C (centres undefined), the “% inhibition” value was -13%.
In the case of CC1CC(N/C(=N\O)c2cccnc2Oc2ccc(C(C)C)cc2)CC(C)(C)C1 (centres undefined), the “% inhibition” value is reported as 98%.
For O/N=C(\NCc1c(F)cccc1F)c1cccnc1OC1CCC1, the “% inhibition” value was 10%.
With Cc1ccc(/C(=N/O)NC2CC2)c(OCc2ccncc2)n1 the “% inhibition” value was 19%.
In the case of O/N=C(\NCc1cc(F)cc(F)c1)c1cccnc1Oc1ccc(Cl)cc1, the “% inhibition” value is reported as 59%.
For Cc1cc(C)cc(CN/C(=N\O)c2cccnc2Oc2c(F)cccc2F)c1, the “% inhibition” value was 100%.
CSc1ccc(Oc2nc(C)ccc2/C(=N/O)NCc2ccc(C)o2)cc1C was tested, and the “% inhibition” value was 12%.
For CC(C)COc1ncccc1/C(=N/O)NC1CCC1, the “% inhibition” value was 97%.
With CCOc1ccc(-c2nc(Cn3nc(N)cc3C)co2)cc1 the “% inhibition” value was 99%.
With Cc1cccc(Oc2ccc(/C(=N/O)n3ccnc3)cn2)c1 the “% inhibition” value was 15%.
In the case of CCCN(Cc1coc(-c2cccs2)n1)CC1CC1, the “% inhibition” value is reported as 0%.
In the case of COc1ccc(Oc2nc(C)ccc2/C(=N/O)NCC2CCCCC2)cc1, the “% inhibition” value is reported as 24%.
With CSc1ccccc1Oc1ncccc1/C(=N/O)NCc1c(F)cccc1F the “% inhibition” value was 58%.
COc1cccc(OC)c1CNCc1coc(-c2ccc(C)cc2)n1 was tested, and the “% inhibition” value was 22%.
With Cc1ccc(/C(=N/O)NCC(C)C)c(Oc2cccc(F)c2)n1 the “% inhibition” value was 79%.
For COCCN(Cc1coc(-c2ccc(OC)cc2)n1)C(C)C, the “% inhibition” value was -10%.
Oc1ccc(-c2nc(CNCc3ccccc3C(F)(F)F)co2)cc1 was tested, and the “% inhibition” value was 18%.
In the case of FC(F)(F)c1ccc(-c2nc(CN3CCN(c4ncccn4)CC3)co2)cc1, the “% inhibition” value is reported as 4%.
With CSc1ccc(Oc2nc(C)ccc2/C(=N/O)NC2CCCCC2)cc1 the “% inhibition” value was 1%.
For Cc1ccc(/C(=N/O)n2ccnc2)c(OCc2ccccn2)n1, the “% inhibition” value was 16%.
In the case of CCOc1cccc(-c2nc(CNCc3cccc(OC)c3)co2)c1, the “% inhibition” value is reported as -5%.
In the case of Fc1cccc(-c2nc(CN3CCN(c4cccc(Cl)c4)CC3)co2)c1, the “% inhibition” value is reported as 17%.
In the case of Cc1ccc(/C(=N/O)NCCC2CCCN2C)c(Oc2ccc3oc4ccccc4c3c2)n1 (centres undefined), the “% inhibition” value is reported as 13%.
With COC(=O)C1CCN(Cc2coc(-c3ccc(O)cc3)n2)CC1 the “% inhibition” value was -3%.
In the case of CCOc1ccc(-c2nc(CN(C)C3CCCCC3)co2)cc1, the “% inhibition” value is reported as 5%.
CC(C)(C)CN/C(=N\O)c1cccnc1Oc1ccc(Cl)cc1 was tested, and the “% inhibition” value was 99%.
CCC(C)(C)N/C(=N\O)c1ccc(Oc2ccc(F)cc2)nc1 was tested, and the “% inhibition” value was 27%.
With O/N=C(\NCC1CC1)c1cccnc1OCc1ccccc1 the “% inhibition” value was 99%.
With COc1ccc(CCN(C)Cc2coc(-c3ccc(Br)cc3)n2)cc1OC the “% inhibition” value was 65%.
For CN(C)CC(C)(C)CNCc1coc(-c2ccc(C(C)(C)C)cc2)n1, the “% inhibition” value was 9%.
For CCOc1ccccc1-c1nc(CN2CCN(CC)CC2)co1, the “% inhibition” value was 16%.
COC(=O)C1CCN(/C(=N\O)c2ccnc(Oc3ccc(F)c(Cl)c3)c2)CC1 was tested, and the “% inhibition” value was -5%.
CN(Cc1cccnc1)/C(=N\O)c1ccc(Oc2ccc3ccccc3c2)nc1 was tested, and the “% inhibition” value was 9%.
With COc1cccc(OC)c1CNCc1coc(-c2ccc(C(C)(C)C)cc2)n1 the “% inhibition” value was 100%.
